Source: PubChem (National Center for Advancing Translational Sciences (NCATS))
LDHA block – qHTS assay for inhibitors of human lactate dehydrogenase; 0.15% of 480,000 active; AID 1347041, 2019; activity change, % (values are at about 110 or 230 µM); purified LDHA, NADH/diaphorase-resazurin fluorescence; active compounds read low; in the data active = activity change below about -30%; inconclusive = mostly about -25% to -30%;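 also: plate controls were DMSO wells for no effect and wells without enzyme for full effect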
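LDH5 2 nM; NADH 0.06 mM, pyruvate 0.2 mM; 200 mM Tris pH 7.4, EDTA, Tween-20; 5 min RT. Detection: diaphorase 0.133 mg/mL + resazurin 37 µM, fluorescence ex540/em590 at 0 and 20 min; normalized to enzyme-free and DMSO wells.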
TrxR1 substrate – qHTS Assay for Substrates of Mammalian Selenoprotein Thioredoxin Reductase 1 (TrxR1): qHTS | purified TrxR1 substrate turnover, NADPH consumption readout | 0.01% of 390,000 active | Thioredoxin reductase 1, cytoplasmic (Rattus norvegicus), O89049 | AID 588456, 2011 | Potency, µM (top dose mostly 114 µM), for the others: at the highest dose activity change, negative = substrate turnover; also: potency is read from the fitted curve at half-maximal effect; nearly all actives have a fitted effect of over 50% in size
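Rat TrxR1, dispensed at 90 nM, was prereduced with 400 uM NADPH (final) for 5 min at ~22 deg C, then incubated with compound 15 min before 400 uM selenite. A first-read NADPH fluorescence drop versus no-compound background flagged substrates.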
GALK inhibitor – qHTS Assay for Inhibitors of Human Galactokinase (GALK). P51570. Purified GALK, Kinase-Glo residual ATP luminescence. Potency, µM (highest dose often 57.5 µM), inactives show at the highest dose activity change, negative = inhibition, hits mostly inhibitors. 0.007% of 270,000 active. AID 1868, 2009; also: potency is read from the fitted curve at half-maximal effect
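Quantitative HTS: GALK 5 nM, ATP 35 uM, galactose 100 uM, 1 h room temperature, then luciferase-based ATP detection.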
PI4K2A block – qHTS for small molecular inhibitors of PI4K2A; Phosphatidylinositol 4-kinase type 2-alpha (Homo sapiens), Q9BTU6; purified PI4K2A, ADP-Glo luminescence, 1 h; active compounds read low; activity change, negative = inhibition, % at 76.9 µM; 0.13% of 420,000 active; AID 1346378, 2018; in the data active = activity change below about -50%; inconclusive = mostly about -30% to -49%;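 also: -100% = wells without enzyme as full effect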
Target sequence (Q9BTU6 whole entry, looked up): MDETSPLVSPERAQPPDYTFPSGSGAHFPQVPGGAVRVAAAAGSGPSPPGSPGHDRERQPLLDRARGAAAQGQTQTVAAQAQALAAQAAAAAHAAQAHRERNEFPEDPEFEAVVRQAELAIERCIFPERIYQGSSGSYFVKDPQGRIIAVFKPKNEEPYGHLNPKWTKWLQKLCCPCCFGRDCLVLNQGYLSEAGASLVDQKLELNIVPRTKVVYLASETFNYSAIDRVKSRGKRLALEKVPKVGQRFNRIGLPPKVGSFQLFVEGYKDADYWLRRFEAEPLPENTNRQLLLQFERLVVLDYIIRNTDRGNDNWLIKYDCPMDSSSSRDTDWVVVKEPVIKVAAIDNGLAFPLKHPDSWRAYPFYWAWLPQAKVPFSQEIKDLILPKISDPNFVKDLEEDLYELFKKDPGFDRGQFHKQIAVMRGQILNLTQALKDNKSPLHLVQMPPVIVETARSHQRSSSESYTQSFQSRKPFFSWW
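In this quantitative HTS, ADP production by PI4K2A was quantified luminescently after 1 h at ambient temperature; 100 microM adenosine served as plate-quality control.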
rTrxR1 inhibitor – qHTS Assay for Inhibitors of Mammalian Selenoprotein Thioredoxin Reductase 1 (TrxR1): qHTS. Thioredoxin reductase 1, cytoplasmic (Rattus norvegicus), O89049. recombinant rTrxR1, NADPH fluorescence consumption, selenite substrate. Potency, µM (doses to about 114 µM), inactives show at the top dose activity change, negative = inhibition, hits mostly inhibitors. 1% of 390,000 active. AID 588453, 2011; also: potency is read from the fitted curve at half-maximal effect; nearly all actives have a fitted effect of over 65% in size
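Rat TrxR1 (90 nM in the dispensed reagent) was pre-reduced with 400 uM NADPH for 5 min at room temperature, then incubated with compound for 15 min. After 400 uM selenite was added, NADPH fluorescence (Ex 340/Em 450 nm) was followed for 8 min.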
a7 integrin act – qHTS for Activators of Integrin-Mediated Alleviation for Muscular Dystrophy | alpha7betagal myoblasts, beta-gal FDG fluorescence, 48 h | AID 624291, 2012 | Potency, µM (doses to about 38.3 µM), for the others: at the top dose activation, usual class: activators | 0.064% of 350,000 active;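 also: potency is read from the fitted curve at half-maximal effect; 100% = response of the positive control SU9516; nearly all actives have a fitted effect of over 60% in size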
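alpha7betagal+/- myoblasts (passage 13, 250/well) treated 48 h at 37C with compounds at 1:260 dilution of DMSO stock. Lysed, then beta-galactosidase activity read as FDG fluorescence (ex 480/em 540) after 30 min, with pre-read for autofluorescence.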
Active calls of the source: *; i = inactive; ? = inconclusive; / = no result given; ! = not confirmed by another sample; [ ] = another dose, or the depositor's remark. The list is not random: actives were taken first. Their share in the collection is about 1.1%. Unless noted, calls follow the shape of the dose curve; as a rule, active = well fitted curve in the direction sought with a large enough effect; inconclusive = small, poorly fitted or top-dose-only effect, or another doubt; inactive = no such curve, though single readings can be large; an effect the other way counts as inactive or inconclusive. Unless noted, % is scaled to controls: 0 for no effect and ±100 for the full control effect.

SMILES	LDHA block	TrxR1 substrate	GALK inhibitor	PI4K2A block	rTrxR1 inhibitor	a7 integrin act
Cc1cc(O)c2c(CN3CCN(Cc4ccccc4)CC3)cc(=O)oc2c1	-31*!	0%	1%	1	13%	-11%
O=[N+]([O-])c1ccc(O)c(C2=NNC(c3ccccc3F)C2)c1 (stereo unspecified)	1	-1%	-2%	-1	35µM*	-56%
CCOC(=O)C1=C(C)NC(C)=C(C(=O)OCC)C1c1ccncc1	0	/	/	-76*	/	-3%
CCS(=O)(=O)CCSc1nc2ccccc2o1	-10	10%	-1%	8	15%	23%
CC(C)n1ncc2c(C(=O)Nc3ccc(F)cc3)c3c(nc21)CCC3	6	/	/	/	/	/
C/C(=N\NC(=O)c1cc(C)oc1C)c1ccc2ccccc2c1	-3	3%	8%	-1	2%	8.9µM*
O=[N+]([O-])c1cccc(C2C3CCC/C(=C\c4ccco4)C3=NN2c2ccccc2)c1 (stereo unspecified)	7	/	/	/	/	/
COC(=O)c1ccc(N2C(=O)CC(Sc3n[nH]c(C)n3)C2=O)cc1 (stereo unspecified)	5	-1%	-2%	-6	13µM*	-48%
O=C(O)c1cc(N=Cc2c(O)c3ccccc3oc2=O)ccc1O	3	-9%	/	-12	-2%	7.1µM*
CCc1oc2ccccc2c1C(=O)CCN1CCCCC1	8	4%	2%	29	0.11µM*	-13%[7.66 µM]
OC1=C(O)c2nc3ccccc3nc21	0	2%	0%	-2	1.3µM*	3%
Cn1c(=O)c2c(ncn2CCC(=O)N2CCN(Cc3ccccc3)CC2)n(C)c1=O	0	/	/	/	/	/
CN(Cc1ccco1)C(=O)c1cccc(S(=O)(=O)N2CCCCC2)c1	-9	/	/	/	/	/
Cc1ccccc1S(=O)(=O)NC1OC(=O)C(Cl)=C1Cl (stereo unspecified)	1	-8%	-1%	-5	13µM*	-15%
Cc1c(-c2cccc(Cl)c2)nc2ccccc2c1C(=O)NC1CCCCCC1	5	/	/	/	/	/
Cc1cc(O)c(C(c2ccccc2Cl)N2CCN(c3ccccc3)CC2)c(=O)n1Cc1ccco1 (stereo unspecified)	-1	2%[57.1 µM]	/	-1	?	/
Cn1c(=O)c(=O)n(C)c2cc(N3CCCC3)c(NS(=O)(=O)c3ccc(Cl)cc3)cc21	11	-1%	-5%	-5	35µM*	-14%
O=C(CSc1nnc(-c2ccco2)n1CC1CCCO1)c1ccc(F)cc1 (stereo unspecified)	-5	-1%	1%	-12	16µM*	-54%
CCN(C(=O)c1ccco1)c1nc(-c2ccc(C)cc2)cs1	8	/	/	/	/	/
CC(Sc1nc(NC2CC2)c2ccccc2n1)C(=O)N1CCCC1 (stereo unspecified)	3	/	/	/	/	/
COc1ccc2nc(Sc3c([N+](=O)[O-])nc(C)n3Cc3ccccc3)[nH]c2c1	-15	-12%	0%	8	7.1µM*	-57%
Cc1cc(C(=O)O)ccc1N/C=C1\CCCC(C)C1=O (stereo unspecified)	-6	-18%	-2%	4	-22%	7%
CCOc1ccc(NC2C=CS(=O)(=O)C2)cc1 (stereo unspecified)	20	8%[57.1 µM]	0%	8	?	1%
N#CC1(NC(=O)COc2cccc(C(F)(F)F)c2)CCCCC1	-2	/	/	/	/	/
CN(C(=O)COC(=O)c1ccc(Br)c([N+](=O)[O-])c1)c1c(N)n(Cc2ccccc2)c(=O)[nH]c1=O	-3	-7%	/	-1	40µM*	-29%
SMILES	LDHA block	TrxR1 substrate	GALK inhibitor	PI4K2A block	rTrxR1 inhibitor	a7 integrin act
COc1ccc(N2CCN(C3CC(=O)N(C)C3=O)CC2)cc1 (stereo unspecified)	2	-1%	-2%	8	1%	14%
NC(=S)N/N=C/c1cc(-c2ccccc2)[nH]c1-c1ccccc1	2	/	/	/	/	/
Cc1ccccc1OCc1nnc(SCc2c(Cl)cccc2Cl)n1C	10	/	/	/	/	/
COC(=O)CCS(=O)(=O)c1nc(-c2ccccc2)cc(C(F)(F)F)n1	3	2%	-3%	17	18µM*	-70%
Cc1ccc(Sc2ccc(Cl)nn2)cc1	-5	/	/	/	/	/
CCCCOc1ccc(/C=C/C(=O)c2ccc(OC)c(CSCC(=O)O)c2)cc1	2	/	/	/	/	/
Cc1[nH]c2ccccc2c1C(C[N+](=O)[O-])c1ccco1 (stereo unspecified)	0	2%	-1%	-15	13µM*	-18%
CCc1noc(CN2CCN(c3cc(C)nc(C(C)C)n3)CC2)n1	1	/	/	/	/	/
CCCCCCC(=O)N(O)C1CC(=O)N(c2ccc(F)cc2)C1=O (stereo unspecified)	-1	12%[57.1 µM]	5%	1	3.5µM*	-34%
CCc1ccc(CNC(=O)c2sc3nc(C)nc(N4CCCC4)c3c2C)cc1	-1	/	/	/	/	/
OC(c1ccccc1)C1CN(Cc2ccccc2)CCC1(O)c1ccccc1 (stereo unspecified)	1	16%	0%	-1	?	14%
CSCCC1C(C#N)=C(N)Oc2n[nH]c(-c3cccs3)c21 (stereo unspecified)	7	0%	-1%	-7	10µM*	-21%
Cc1ccc(-c2nn(-c3ccccc3)cc2C=C2C(=O)CC(C)(C)CC2=O)cc1	-5	-7%	2%	?	22µM*	2%
Cc1ccc(CN(C)C(=O)c2cccc(S(=O)(=O)N3CCCC3)c2)o1	-10	15%	/	-8	40µM*	-18%
